Results filed as inconclusive are left out. The source made the active and inactive calls. Unless noted, calls come from the whole dose curve; as a rule, active = well fitted curve in the direction sought with a large enough effect in the repeat runs; inconclusive = weak or mixed curves; inactive = no such curve, though single readings can be large; an effect the other way counts as inactive or inconclusive.

Test [1] in a line: qHTS assay to identify small molecule agonists of the vitamin D receptor (VDR) signaling pathway - cell viability counter screen (AID 743224). Note: series mostly up to about 63 µM; nearly all actives have a fitted effect of over 50% in size. In short, it runs like this: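 Here cell health was gauged by luminescent ATP detection (CellTiter-Glo, 30 min RT) in VDR-bla cells that had been incubated with test compounds for 16 h at 37C and 5% CO2.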
On the technique in general: Quantitative high-throughput screening tests each substance at several concentrations.

Test [2] in a line: qHTS assay to identify small molecule antagonists of the vitamin D receptor (VDR) signaling pathway - cell viability counter screen (AID 743225). Note: nearly all actives have a fitted effect of over 50% in size. In short, it runs like this: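 Read-out: CellTiter-Glo luminescence measured 30 min after reagent addition at room temperature. Cells were VDR-bla HEK 293T exposed 16 h at 37C, 5% CO2, to compound with 3 nM final calcitriol agonist.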

The nature of test [3]: qHTS assay to identify small molecule agonists of the NFkB signaling pathway (AID 1159509; active = well fitted curve in the direction sought with a large enough effect in the signal ratio in the repeat runs, not every such curve was filed as active; the % refers to the signal ratio; note: series mostly up to about 61 µM). In short, it runs like this:
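NFkB-bla ME-180 cells carry a beta-lactamase reporter under an NF-kB response element. They were plated overnight, then exposed to compounds for 5 h at 37 C. Read-out is LiveBLAzer FRET after 1.5 hr at room temperature (405 nm excitation; 460/530 nm emission).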

A short description of test [4]: qHTS assay to identify small molecule agonists of the endoplasmic reticulum stress response signaling pathway (AID 1159516; active = well fitted activation curve with a large enough effect in the signal ratio in the repeat runs, not every such curve was filed as active; the % refers to the signal ratio). In short, it runs like this:
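Reporter HeLa cells (ESRE-beta-lactamase) underwent 5 hr compound incubation at 37 C and 5% CO2 in quantitative HTS format. Detection followed 2 hr of FRET substrate loading at room temperature.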

A short description of test [5]: qHTS assay to identify small molecule agonists of the endoplasmic reticulum stress response signaling pathway - cell viability counter screen (AID 1159517; calls by dose curve;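 note: HeLa cells carrying an ER stress response element beta-lactamase reporter; series mostly up to about 61 µM; nearly all actives have a fitted effect of over 50% in size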). In short, it runs like this:
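ESRE-bla HeLa cells, 1,500 per well, seeded overnight then treated with compounds for 5 hr at 37 C. After the beta-lactamase read, viability in the same wells is measured by CellTiter-Glo luminescence after 30 min at room temperature.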

A short description of test [6]: qHTS assay to identify small molecule antagonists of the retinoid-related orphan receptor gamma (ROR-gamma) signaling pathway - cell viability counter screen (AID 1159520). Note: nearly all actives have a fitted effect of over 50% in size. In short, it runs like this: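 Tet-on ROR gamma CHO cells were given compounds for 2 hr, then doxycycline hyclate at 1 uM final, and incubated 16 hr at 37 C. Viability was measured as ATP content by CellTiter-Glo luminescence.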

A short description of test [7]: qHTS assay to identify small molecule agonists of the AP-1 signaling pathway - cell viability counter screen (AID 1159525; calls by dose curve; note: nearly all actives have a fitted effect of over 55% in size). In short, it runs like this: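 AP-1-bla ME-180 cells in Opti-MEM with 0.5% dialyzed FBS, compound exposure 5 h at 37 C in 15-point titration. Viability read in the same wells as ATP content by CellTiter-Glo luminescence, normalised to tetra-n-octylammonium bromide and DMSO controls.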

Test [8] is described as follows: qHTS assay to identify small molecule agonists of the AP-1 signaling pathway (AID 1159526; calls by dose curve).
Test [9] in a line: qHTS assay to identify small molecule antagonists of the retinoid acid receptor (RAR) signaling pathway - cell viability counter screen (AID 1159551). Note: nearly all actives have a fitted effect of over 35% in size. In short, it runs like this:
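Seed C3RL4 cells; next day add compound, then retinol to 1 uM final; incubate 6 h at 37 C; add CellTiter-Glo; read luminescence after 30 min at RT.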

Test [10] in a line: qHTS assay to identify small molecule antagonists of the retinoic acid receptor (RAR) signaling pathway (AID 1159552; note: nearly all actives have a fitted effect of over 50% in size). In short, it runs like this: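 Cells of the C3RL4 line were seeded, incubated overnight, then dosed with compounds in DMSO followed immediately by retinol (1 uM final). Six hours later luciferase detection reagent went in; signal was measured after 30 min at RT.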

Test [11] is described as follows: qHTS assay to identify small molecule agonists of the retinoic acid receptor (RAR) signaling pathway (AID 1159553). In short, it runs like this: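 Activation of retinol signaling was monitored via a RARE luciferase reporter in C3RL4 cells. After 6 hr compound treatment at 37 C, detection reagent was added for 30 min at room temperature before luminescence reading.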

Test [12] addresses Nuclear receptor ROR-gamma (Homo sapiens) (UniProt P51449). Nature of the test: qHTS assay to identify small molecule antagonists of the retinoid-related orphan receptor gamma (ROR-gamma) signaling pathway (AID 1159521). In short, it runs like this:
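CHO Tet-on RORγ, RORE-luc reporter. Cpd 2 h pre-incubation, then dox hyclate 1 uM final, 16 h, 37 C/5% CO2. ONE-Glo luminescence; decrease = antagonist.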

The target in test [13] is Retinoic acid receptor RXR-alpha (Homo sapiens) (UniProt P19793). The test can be described thus: qHTS assay to identify small molecule agonists of the RXR signaling pathway (AID 1159527; calls by dose curve; note: nearly all actives have a fitted effect of over 35% in size; note: potency is the fitted concentration of half-maximal effect). In short, it runs like this:
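Read-out: beta-lactamase FRET ratio (405 nm excitation, 460 and 530 nm emission) after 2 hr substrate loading at room temperature. Cells were RXR-alpha-UAS-bla HEK 293T treated with compounds for 16 hr in 2% charcoal-stripped FBS medium.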

The nature of test [14]: qHTS assay to identify small molecule agonists of the RXR signaling pathway - cell viability counter screen (AID 1159529). In short, it runs like this: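 HEK 293T RXRa-bla cells, 2% CS-FBS; 5 h settle; cpd 16 h 37 C, 5% CO2; CellTiter-Glo 30 min RT, luminescence. Tetraoctyl ammonium bromide as positive control.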
A short description of test [15]: qHTS assay to identify small molecule agonists of the NFkB signaling pathway - cell viability counter screen (AID 1159515; calls by dose curve; note: series mostly up to about 61 µM; nearly all actives have a fitted effect of over 55% in size). In short, it runs like this: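 5 hr compound treatment of NFkB-bla ME-180 cells (2,000/well, seeded overnight beforehand), followed by reporter substrate for 1.5 hr. CellTiter-Glo added afterward; luminescence after 30 min RT.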

Chain of Retinoic acid receptor RXR-alpha (Homo sapiens) (P19793 whole entry, looked up): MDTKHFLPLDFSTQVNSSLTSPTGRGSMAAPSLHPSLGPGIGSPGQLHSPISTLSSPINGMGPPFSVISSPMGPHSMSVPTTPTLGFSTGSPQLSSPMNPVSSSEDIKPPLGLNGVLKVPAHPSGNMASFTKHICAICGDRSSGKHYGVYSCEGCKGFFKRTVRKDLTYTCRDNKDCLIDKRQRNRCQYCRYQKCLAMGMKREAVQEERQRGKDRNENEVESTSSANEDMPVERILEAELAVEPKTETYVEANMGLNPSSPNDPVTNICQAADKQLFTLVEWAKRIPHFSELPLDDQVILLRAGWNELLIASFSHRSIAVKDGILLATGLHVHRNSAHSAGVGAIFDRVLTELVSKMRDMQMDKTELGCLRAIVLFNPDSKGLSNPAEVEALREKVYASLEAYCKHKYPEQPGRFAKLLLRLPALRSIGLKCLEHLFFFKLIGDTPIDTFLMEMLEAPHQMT

As for `CCCCCCCCCCCCCCC`, the call in test [1], in test [2], in test [3], in [4], in test [5] and in [7] was inactive. In addition, the call in test [9] was inactive. Further, the Potency entry in test [6], in test [8], in [10] and in test [11] was “inactive” each time.
Regarding `OCC(O)[C@@H](O)[C@H](O)[C@H](O)CO[C@H]1O[C@H](CO)[C@@H](O)[C@H](O)[C@H]1O` (stereo partly specified), the result in test [1], in [3], in [4], in test [5], in [7] and in test [9] was inactive. In addition, the Potency result in test [6], in test [12], in test [8], in test [13] and in test [14] was “inactive” in each case.
Consider `CCCCCCCCCCCl`, for which the compound was classed as inactive in test [1], in [2], in test [3], in test [4], in [5] and in [7]. Besides, the call in [9] was inactive. In addition, the Potency entry in test [6], in [12], in test [8], in [13] and in [14] was “inactive” in each case.
Take `COC(=O)c1ccc(C(=O)OC)c(C(=O)OC)c1`: the outcome in [1], in test [3], in test [4], in test [5], in test [7] and in [9] was inactive. Also, the Potency result in test [6], in [12], in test [8], in test [13], in test [10] and in test [11] was “inactive” in each case.
As for `OCCCCCCO`, the outcome in test [1], in test [2], in test [3], in test [4], in [5] and in test [7] was inactive. Further, in test [9], the compound was called inactive. Also, the Potency entry in [6], in test [12], in test [8], in test [13], in [10] and in test [11] was “inactive” throughout.
As for `NC(=O)CCCCC1CCSS1` (stereo unspecified), the result in test [1], in test [2], in test [3], in test [4], in test [5] and in test [7] was inactive. Further, the call in test [9] was inactive. Moreover, the Potency entry in [6], in [12], in test [8], in test [13] and in test [14] was “inactive” throughout.
For `CSc1ccc(C=O)cc1`, the compound was called inactive in test [2], in test [3], in test [4], in test [5] and in test [7]. Also, the Potency result in test [6], in test [12], in test [8], in test [13], in [14] and in test [10] was “inactive” in each case.
Consider `CC(C)c1cccc(O)c1`, for which the result in test [1], in [2], in [3], in test [4], in [5] and in test [7] was inactive. In addition, the call in test [9] was inactive. The Potency entry in test [12], in test [8] and in test [13] was “inactive” in each case.
As to `CCCCCCOC(=O)CC(CC(=O)OCCCCCC)(OC(=O)CCC)C(=O)OCCCCCC`, the call in test [3], in test [4], in [5], in [7] and in test [9] was inactive. The Potency result in test [6], in test [12], in test [8], in test [14], in test [10] and in test [11] was “inactive” each time.
On to `CC(C)[N+](C)(C)CC(O)COc1cccc2ccccc12` (stereo unspecified), for which the call in test [1], in test [2], in test [15], in [4], in test [5] and in [7] was inactive. Also, the compound was classed as inactive in test [9]. In addition, the Potency entry in [6], in [12], in [8], in [13] and in test [14] was “inactive” each time.
As to `CC(CCO)CCCC(C)(C)O` (stereo unspecified), the call in test [1], in [2], in test [3], in [4], in test [5] and in [7] was inactive. In addition, the outcome in test [9] was inactive. Also, the Potency result in test [12], in test [8] and in [14] was “inactive” each time. Besides, the Potency in test [13] is 3.09 µM (active).

The values are drawn from PubChem BioAssay (Tox21).
